# Inconclusive results are not listed. Active and inactive are the calls of the source. The call rests on the fitted dose curve; in most records, active means well fitted inhibition curve with a large enough effect; inconclusive means small, poorly fitted or top-dose-only effect; inactive means no such curve, though single readings can be large or run the other way.
# Target: Protein phosphatase 1D (Homo sapiens) (UniProt O15297)
# Experiment: RapidFire Mass Spectrometry qHTS Assay for Modulators of WT P53-Induced Phosphatase 1 (WIP1) (AID 1347424);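 further: amount of dephosphorylated VEPPL-S-QETFS peptide product formed by WIP1; plate controls were DMSO wells for no effect and GSK830371 inhibitor control at 10 µM for full effect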
# Conditions: WIP1 dephosphorylation of phosphopeptide, RapidFire MS; series mostly up to 63 µM; activity change, negative = inhibition: at the top concentration
# Procedure, shortened: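 Mass-spectrometric measurement of dephosphorylated peptide after a 5 min room-temperature reaction of 10 nM WIP1 with 2 uM phosphopeptide, following 1 h compound preincubation in 30 mM MgCl2 buffer.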
# Protein phosphatase 1D (Homo sapiens), sequence (O15297 whole entry, looked up): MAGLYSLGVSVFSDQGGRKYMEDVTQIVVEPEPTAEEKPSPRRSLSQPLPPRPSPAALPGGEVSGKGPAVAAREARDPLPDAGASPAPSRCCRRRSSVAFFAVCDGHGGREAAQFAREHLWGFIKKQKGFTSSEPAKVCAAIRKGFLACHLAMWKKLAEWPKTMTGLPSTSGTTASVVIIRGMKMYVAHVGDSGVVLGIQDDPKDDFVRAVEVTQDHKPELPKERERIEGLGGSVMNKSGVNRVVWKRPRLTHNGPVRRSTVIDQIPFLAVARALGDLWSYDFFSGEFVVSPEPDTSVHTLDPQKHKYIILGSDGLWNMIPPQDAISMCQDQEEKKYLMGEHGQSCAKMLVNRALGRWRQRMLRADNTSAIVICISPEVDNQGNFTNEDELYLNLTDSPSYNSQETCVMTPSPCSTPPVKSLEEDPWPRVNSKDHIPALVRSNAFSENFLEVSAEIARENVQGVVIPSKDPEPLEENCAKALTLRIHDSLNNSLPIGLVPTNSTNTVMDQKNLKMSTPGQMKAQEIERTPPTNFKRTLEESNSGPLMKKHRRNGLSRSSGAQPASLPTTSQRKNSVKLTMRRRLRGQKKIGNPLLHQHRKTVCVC
row,SMILES,"activity change, negative = inhibition"
1,Cc1cc2c(s1)Nc1ccccc1N=C2N1CCN(C)CC1,-8.6% (inactive)
2,Cc1ncc([N+](=O)[O-])n1CC(C)O (centres undefined),7.26% (inactive)
3,O=C(c1ccccc1)c1ccc2n1CCC2C(=O)O (centres undefined),-2.73% (inactive)
4,Cc1nccn1CC1CCc2c(c3ccccc3n2C)C1=O (centres undefined),-9.15% (inactive)
5,CCCOc1ccc2nc(NC(=O)OC)[nH]c2c1,11.9% (inactive)
6,N=C(N)c1ccc2cc(OC(=O)c3ccc(N=C(N)N)cc3)ccc2c1,-0.627% (inactive)
7,COCCCOc1ccnc(CS(=O)c2nc3ccccc3[nH]2)c1C (centres undefined),45.6% (inactive)
8,CCCCc1ccc2nc(NC(=O)OC)[nH]c2c1,-9.58% (inactive)
9,CCCc1cc(=O)[nH]c(=S)[nH]1,-1.13% (inactive)
10,COC1=C(OC)C(=O)C(CCCCCCCCCCO)=C(C)C1=O,61.1% (inactive)
11,CCC1=C(C)CN(C(=O)NCCc2ccc(S(=O)(=O)NC(=O)NC3CCC(C)CC3)cc2)C1=O (centres undefined),-17.3% (inactive)
12,CCC[C@@H]1C[C@@H](C(=O)N[C@@H]([C@H]2O[C@H](SC)[C@H](O)[C@@H](O)[C@H]2O)[C@@H](C)O)N(C)C1,0.427% (inactive)
13,Cc1cc(=O)c2c(O)c3c(O)cc(=O)c4c3c3c(cc(O)c1c23)C(C)(C)C=4O,-14.9% [at 26.6 µM] (inactive)
14,N=C(N=C(N)N)N1CCOCC1,-4.98% (inactive)
15,Cc1c(C(=O)NN2CCCCC2)nn(-c2ccc(Cl)cc2Cl)c1-c1ccc(Cl)cc1,3.54% (inactive)
16,Cc1nc(-c2ccc(OCC(C)C)c(C#N)c2)sc1C(=O)O,-12% (inactive)
17,CC(C)c1ccc2oc3nc(N)c(C(=O)O)cc3c(=O)c2c1,-1.25% (inactive)
18,Nc1cccc2c1CN(C1CCC(=O)NC1=O)C2=O (centres undefined),-4.23% (inactive)
19,CCOC(=O)c1c(C)n(C)c2ccc(O)cc12,11.1% (inactive)
